Test results taken from ChEMBL document CHEMBL1961873, “Compounds: GSK PKIS; Assays: Nanosyn kinase panel” (2012).

Columns and labels:
[1] = target: T1, Inhibitor of nuclear factor kappa-B kinase subunit epsilon (Homo sapiens) (UniProt Q14164); details: at 1 µM;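 note: reported values are averaged percent inhibition figures against human IKKε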
T1 sequence (whole entry): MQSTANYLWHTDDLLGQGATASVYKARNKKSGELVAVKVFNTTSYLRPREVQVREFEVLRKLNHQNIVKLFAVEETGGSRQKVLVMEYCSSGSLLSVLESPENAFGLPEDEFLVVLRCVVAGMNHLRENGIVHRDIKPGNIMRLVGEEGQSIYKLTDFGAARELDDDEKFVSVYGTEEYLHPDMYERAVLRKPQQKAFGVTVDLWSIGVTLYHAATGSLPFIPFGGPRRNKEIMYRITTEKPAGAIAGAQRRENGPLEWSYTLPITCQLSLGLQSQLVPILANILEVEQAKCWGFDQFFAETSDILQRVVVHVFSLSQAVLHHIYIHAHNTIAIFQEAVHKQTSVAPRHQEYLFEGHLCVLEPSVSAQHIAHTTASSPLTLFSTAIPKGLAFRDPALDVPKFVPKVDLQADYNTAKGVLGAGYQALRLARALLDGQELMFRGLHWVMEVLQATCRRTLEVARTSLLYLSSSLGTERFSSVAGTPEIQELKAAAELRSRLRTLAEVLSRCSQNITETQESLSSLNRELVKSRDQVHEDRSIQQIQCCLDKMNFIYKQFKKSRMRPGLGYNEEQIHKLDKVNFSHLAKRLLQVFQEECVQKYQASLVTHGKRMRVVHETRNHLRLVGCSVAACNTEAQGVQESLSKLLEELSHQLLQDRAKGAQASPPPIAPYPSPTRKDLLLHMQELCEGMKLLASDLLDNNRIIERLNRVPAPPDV

[2] = target: T2, Serine/threonine-protein kinase Nek1 (Homo sapiens) (UniProt Q96PY6); details: at 0.1 µM
T2 sequence (whole entry): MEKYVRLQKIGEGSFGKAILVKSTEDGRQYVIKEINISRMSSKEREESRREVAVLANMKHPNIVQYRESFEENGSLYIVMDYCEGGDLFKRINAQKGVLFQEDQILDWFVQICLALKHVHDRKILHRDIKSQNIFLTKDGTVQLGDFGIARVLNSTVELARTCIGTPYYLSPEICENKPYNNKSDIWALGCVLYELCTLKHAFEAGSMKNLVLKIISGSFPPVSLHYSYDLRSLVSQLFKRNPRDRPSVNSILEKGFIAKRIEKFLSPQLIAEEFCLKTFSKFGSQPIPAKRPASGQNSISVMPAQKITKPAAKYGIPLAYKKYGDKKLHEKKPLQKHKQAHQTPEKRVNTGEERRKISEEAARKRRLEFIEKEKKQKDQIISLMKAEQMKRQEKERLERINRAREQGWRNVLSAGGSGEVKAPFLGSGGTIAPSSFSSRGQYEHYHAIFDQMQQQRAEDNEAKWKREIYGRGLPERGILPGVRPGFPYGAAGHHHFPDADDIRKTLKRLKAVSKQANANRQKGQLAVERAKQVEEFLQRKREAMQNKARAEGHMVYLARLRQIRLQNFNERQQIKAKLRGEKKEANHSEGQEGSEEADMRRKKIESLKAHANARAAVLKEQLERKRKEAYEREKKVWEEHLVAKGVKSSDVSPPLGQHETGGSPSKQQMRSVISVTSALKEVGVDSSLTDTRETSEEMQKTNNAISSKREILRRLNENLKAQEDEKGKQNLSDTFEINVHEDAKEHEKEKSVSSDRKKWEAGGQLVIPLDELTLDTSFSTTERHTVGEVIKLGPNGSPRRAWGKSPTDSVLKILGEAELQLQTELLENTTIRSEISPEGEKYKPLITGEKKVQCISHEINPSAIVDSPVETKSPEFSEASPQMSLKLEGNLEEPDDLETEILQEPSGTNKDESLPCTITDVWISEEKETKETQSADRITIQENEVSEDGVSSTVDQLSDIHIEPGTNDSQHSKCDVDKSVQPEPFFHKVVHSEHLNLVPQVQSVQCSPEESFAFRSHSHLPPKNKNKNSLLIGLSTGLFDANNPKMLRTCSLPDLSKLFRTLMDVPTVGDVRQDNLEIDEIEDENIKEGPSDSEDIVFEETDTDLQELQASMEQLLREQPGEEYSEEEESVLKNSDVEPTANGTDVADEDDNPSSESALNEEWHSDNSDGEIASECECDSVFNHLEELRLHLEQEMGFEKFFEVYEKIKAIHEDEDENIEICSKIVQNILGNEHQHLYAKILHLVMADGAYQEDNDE

[3] = target: T2, Serine/threonine-protein kinase Nek1 (Homo sapiens); details: at 1 µM
[4] = target: T3, Serine/threonine-protein kinase Nek2 (Homo sapiens) (UniProt P51955); details: at 0.1 µM
T3 sequence (whole entry): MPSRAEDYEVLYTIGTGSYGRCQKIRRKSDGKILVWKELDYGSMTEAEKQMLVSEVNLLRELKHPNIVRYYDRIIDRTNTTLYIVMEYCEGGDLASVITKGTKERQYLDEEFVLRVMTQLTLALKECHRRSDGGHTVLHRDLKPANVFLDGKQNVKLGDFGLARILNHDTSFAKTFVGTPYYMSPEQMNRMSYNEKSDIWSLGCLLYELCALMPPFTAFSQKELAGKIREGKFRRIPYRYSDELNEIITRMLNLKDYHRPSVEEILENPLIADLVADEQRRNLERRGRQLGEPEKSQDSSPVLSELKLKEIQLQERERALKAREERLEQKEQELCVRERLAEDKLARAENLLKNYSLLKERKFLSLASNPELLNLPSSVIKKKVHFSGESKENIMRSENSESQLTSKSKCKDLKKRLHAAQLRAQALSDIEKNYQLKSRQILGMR

[5] = target: T3, Serine/threonine-protein kinase Nek2 (Homo sapiens); details: at 1 µM
[6] = target: Serine/threonine-protein kinase Nek6 (Homo sapiens) (UniProt Q9HC98); details: at 0.1 µM
Serine/threonine-protein kinase Nek6 (Homo sapiens), sequence (Q9HC98 whole entry): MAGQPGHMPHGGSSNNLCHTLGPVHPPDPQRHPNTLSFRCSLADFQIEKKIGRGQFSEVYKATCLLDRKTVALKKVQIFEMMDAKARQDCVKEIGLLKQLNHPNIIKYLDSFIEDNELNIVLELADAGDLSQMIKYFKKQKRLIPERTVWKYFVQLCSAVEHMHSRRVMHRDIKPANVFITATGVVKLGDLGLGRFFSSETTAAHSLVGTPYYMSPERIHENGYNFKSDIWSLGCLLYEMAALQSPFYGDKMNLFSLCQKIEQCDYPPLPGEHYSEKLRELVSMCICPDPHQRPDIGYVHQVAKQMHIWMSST

[7] = target: Serine/threonine-protein kinase Nek6 (Homo sapiens) (UniProt Q9HC98); details: at 1 µM
[8] = target: Serine/threonine-protein kinase Nek7 (Homo sapiens) (UniProt Q8TDX7); details: at 0.1 µM
Serine/threonine-protein kinase Nek7 (Homo sapiens), sequence (Q8TDX7 whole entry, looked up): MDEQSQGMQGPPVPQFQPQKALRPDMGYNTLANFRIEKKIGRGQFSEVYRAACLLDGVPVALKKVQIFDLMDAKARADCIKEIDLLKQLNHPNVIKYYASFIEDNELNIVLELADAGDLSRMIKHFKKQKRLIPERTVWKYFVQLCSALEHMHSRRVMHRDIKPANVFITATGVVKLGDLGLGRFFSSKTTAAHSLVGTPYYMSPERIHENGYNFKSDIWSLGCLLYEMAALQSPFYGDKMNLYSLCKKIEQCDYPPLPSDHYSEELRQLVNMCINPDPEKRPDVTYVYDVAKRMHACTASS

[9] = target: Serine/threonine-protein kinase Nek7 (Homo sapiens) (UniProt Q8TDX7); details: at 1 µM
[10] = target: T4, Serine/threonine-protein kinase Nek9 (Homo sapiens) (UniProt Q8TD19); details: at 0.1 µM
T4 sequence (whole entry): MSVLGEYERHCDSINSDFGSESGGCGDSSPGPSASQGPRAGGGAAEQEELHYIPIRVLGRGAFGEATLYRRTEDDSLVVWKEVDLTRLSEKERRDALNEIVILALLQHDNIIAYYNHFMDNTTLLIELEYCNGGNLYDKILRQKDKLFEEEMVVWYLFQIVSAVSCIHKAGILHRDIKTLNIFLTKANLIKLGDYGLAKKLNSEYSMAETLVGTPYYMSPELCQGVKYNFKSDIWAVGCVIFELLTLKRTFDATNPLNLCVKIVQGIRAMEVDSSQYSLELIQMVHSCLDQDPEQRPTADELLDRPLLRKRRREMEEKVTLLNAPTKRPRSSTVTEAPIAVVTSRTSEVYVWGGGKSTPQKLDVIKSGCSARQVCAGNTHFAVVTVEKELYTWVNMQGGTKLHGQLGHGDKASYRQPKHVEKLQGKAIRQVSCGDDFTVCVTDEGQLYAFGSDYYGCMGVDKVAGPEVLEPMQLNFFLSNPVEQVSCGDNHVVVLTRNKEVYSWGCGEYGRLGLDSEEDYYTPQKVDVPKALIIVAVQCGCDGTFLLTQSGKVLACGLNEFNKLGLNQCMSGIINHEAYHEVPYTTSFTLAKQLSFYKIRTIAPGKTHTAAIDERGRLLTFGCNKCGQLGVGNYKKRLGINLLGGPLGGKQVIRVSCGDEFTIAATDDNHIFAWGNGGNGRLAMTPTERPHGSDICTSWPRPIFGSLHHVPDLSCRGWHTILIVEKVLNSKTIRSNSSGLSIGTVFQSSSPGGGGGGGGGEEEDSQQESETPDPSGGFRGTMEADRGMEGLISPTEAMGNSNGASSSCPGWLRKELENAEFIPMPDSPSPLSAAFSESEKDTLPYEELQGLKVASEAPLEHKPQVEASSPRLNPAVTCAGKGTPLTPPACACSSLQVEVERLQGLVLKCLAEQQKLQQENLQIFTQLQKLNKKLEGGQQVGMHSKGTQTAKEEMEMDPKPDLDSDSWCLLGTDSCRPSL

[11] = target: T4, Serine/threonine-protein kinase Nek9 (Homo sapiens); details: at 1 µM
[12] = target: Serine/threonine-protein kinase PLK1 (Homo sapiens) (UniProt P53350); details: at 0.1 µM
Serine/threonine-protein kinase PLK1 (Homo sapiens), sequence (P53350 whole entry): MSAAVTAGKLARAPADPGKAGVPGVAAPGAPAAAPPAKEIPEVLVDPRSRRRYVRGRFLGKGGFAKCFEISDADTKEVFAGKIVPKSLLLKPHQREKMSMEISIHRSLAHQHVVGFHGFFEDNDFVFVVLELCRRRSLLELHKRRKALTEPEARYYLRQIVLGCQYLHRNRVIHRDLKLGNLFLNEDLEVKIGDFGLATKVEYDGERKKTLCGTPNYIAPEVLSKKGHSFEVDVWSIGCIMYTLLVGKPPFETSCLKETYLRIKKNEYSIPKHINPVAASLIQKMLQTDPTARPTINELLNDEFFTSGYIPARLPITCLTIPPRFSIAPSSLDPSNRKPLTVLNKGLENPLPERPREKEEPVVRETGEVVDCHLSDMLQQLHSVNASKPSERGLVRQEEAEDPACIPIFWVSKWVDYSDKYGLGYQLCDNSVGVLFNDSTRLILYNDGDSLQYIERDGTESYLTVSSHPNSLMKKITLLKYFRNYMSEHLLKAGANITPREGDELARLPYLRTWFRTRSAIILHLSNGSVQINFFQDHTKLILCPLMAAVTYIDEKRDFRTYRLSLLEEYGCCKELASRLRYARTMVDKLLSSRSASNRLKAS

[13] = target: Serine/threonine-protein kinase PLK1 (Homo sapiens) (UniProt P53350); details: at 1 µM
[14] = target: T5, Dual specificity protein kinase TTK (Homo sapiens) (UniProt P33981); details: at 0.1 µM
T5 sequence (whole entry): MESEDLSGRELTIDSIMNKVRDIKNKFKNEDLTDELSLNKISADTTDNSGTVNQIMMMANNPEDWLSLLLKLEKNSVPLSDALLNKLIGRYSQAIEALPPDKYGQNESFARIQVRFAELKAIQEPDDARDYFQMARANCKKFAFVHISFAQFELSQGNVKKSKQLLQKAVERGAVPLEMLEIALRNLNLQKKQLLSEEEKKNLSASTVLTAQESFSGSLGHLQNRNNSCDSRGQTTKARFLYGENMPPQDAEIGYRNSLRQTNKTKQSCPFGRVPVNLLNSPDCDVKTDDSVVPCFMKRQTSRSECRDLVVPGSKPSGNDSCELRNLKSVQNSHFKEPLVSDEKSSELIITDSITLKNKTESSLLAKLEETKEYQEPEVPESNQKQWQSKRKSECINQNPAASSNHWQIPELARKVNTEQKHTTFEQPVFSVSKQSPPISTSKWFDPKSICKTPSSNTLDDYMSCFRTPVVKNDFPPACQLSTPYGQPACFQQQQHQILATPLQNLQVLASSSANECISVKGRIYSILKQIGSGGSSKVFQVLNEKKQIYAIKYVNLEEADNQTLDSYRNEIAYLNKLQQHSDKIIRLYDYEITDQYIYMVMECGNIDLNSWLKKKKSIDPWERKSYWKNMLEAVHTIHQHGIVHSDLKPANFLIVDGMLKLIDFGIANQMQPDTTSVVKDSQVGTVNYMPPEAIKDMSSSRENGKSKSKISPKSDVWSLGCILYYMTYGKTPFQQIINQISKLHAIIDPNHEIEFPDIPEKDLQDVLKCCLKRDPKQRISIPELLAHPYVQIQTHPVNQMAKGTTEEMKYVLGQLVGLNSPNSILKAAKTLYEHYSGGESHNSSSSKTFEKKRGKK

[15] = system: T6, Receptor-type tyrosine-protein kinase FLT3 (Homo sapiens), P36888 [D835Y]; details: at 1 µM
T6 sequence (whole entry): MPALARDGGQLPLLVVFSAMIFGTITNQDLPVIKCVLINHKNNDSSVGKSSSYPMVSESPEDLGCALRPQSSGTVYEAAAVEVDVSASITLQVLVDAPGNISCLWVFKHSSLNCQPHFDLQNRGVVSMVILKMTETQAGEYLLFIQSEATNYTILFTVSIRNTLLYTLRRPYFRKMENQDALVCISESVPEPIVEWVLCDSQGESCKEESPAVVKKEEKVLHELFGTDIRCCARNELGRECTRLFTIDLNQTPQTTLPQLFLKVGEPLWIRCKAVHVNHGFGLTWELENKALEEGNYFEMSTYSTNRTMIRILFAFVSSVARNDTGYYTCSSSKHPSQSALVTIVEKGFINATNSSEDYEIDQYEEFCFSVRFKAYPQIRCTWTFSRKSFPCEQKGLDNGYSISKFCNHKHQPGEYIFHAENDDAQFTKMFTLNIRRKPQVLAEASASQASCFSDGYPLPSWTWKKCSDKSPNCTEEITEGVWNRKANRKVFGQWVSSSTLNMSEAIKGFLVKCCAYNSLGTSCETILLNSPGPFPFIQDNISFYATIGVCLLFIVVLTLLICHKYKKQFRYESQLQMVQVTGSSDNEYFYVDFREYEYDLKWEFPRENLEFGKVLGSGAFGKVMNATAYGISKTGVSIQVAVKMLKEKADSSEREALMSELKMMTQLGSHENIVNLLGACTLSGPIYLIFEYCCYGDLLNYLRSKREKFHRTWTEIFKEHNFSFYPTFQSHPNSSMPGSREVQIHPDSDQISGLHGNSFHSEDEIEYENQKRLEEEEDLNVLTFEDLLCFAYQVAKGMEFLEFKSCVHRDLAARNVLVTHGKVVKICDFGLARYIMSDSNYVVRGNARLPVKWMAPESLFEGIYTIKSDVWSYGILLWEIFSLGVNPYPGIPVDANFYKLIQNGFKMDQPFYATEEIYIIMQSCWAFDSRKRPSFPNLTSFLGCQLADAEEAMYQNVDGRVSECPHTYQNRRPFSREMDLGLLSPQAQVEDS

[16] = target: Vascular endothelial growth factor receptor 3 (Homo sapiens) (UniProt P35916); details: at 0.1 µM
Vascular endothelial growth factor receptor 3 (Homo sapiens), sequence (P35916 whole entry): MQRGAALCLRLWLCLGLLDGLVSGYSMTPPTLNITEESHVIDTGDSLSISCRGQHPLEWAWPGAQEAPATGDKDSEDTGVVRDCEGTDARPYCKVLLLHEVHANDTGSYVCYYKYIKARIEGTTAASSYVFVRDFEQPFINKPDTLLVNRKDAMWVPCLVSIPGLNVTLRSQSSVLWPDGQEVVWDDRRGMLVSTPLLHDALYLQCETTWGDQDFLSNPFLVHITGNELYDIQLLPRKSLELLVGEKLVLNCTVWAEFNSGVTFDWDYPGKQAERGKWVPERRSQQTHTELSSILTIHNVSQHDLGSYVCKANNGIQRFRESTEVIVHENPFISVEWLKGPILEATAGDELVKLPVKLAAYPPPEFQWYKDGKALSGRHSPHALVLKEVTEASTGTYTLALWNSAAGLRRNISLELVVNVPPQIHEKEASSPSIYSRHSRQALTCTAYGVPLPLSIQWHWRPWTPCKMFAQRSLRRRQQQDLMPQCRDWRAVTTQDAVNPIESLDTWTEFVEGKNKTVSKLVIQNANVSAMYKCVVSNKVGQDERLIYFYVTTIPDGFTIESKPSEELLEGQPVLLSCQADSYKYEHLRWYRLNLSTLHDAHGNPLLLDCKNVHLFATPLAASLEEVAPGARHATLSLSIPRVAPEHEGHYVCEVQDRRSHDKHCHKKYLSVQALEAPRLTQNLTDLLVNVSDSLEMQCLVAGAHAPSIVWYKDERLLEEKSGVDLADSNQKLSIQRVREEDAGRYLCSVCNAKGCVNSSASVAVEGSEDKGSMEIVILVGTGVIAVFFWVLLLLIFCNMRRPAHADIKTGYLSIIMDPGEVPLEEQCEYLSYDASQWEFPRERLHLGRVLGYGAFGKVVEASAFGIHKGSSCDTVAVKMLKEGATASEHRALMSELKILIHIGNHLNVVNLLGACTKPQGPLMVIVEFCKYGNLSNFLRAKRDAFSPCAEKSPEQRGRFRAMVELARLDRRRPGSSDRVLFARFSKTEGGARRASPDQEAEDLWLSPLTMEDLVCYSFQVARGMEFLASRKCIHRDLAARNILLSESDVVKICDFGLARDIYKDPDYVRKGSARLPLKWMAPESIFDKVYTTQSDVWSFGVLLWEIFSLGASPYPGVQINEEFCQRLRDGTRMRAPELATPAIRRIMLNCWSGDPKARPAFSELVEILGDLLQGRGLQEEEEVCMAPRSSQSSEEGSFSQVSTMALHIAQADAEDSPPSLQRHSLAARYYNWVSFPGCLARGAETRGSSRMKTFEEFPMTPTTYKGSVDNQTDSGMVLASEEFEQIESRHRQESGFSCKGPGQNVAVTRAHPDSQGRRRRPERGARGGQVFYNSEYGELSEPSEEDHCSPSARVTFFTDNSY

[17] = target: Vascular endothelial growth factor receptor 3 (Homo sapiens) (UniProt P35916); details: at 1 µM
[18] = target: Macrophage colony-stimulating factor 1 receptor (Homo sapiens) (UniProt P07333); details: at 0.1 µM
Macrophage colony-stimulating factor 1 receptor (Homo sapiens), sequence (P07333 whole entry): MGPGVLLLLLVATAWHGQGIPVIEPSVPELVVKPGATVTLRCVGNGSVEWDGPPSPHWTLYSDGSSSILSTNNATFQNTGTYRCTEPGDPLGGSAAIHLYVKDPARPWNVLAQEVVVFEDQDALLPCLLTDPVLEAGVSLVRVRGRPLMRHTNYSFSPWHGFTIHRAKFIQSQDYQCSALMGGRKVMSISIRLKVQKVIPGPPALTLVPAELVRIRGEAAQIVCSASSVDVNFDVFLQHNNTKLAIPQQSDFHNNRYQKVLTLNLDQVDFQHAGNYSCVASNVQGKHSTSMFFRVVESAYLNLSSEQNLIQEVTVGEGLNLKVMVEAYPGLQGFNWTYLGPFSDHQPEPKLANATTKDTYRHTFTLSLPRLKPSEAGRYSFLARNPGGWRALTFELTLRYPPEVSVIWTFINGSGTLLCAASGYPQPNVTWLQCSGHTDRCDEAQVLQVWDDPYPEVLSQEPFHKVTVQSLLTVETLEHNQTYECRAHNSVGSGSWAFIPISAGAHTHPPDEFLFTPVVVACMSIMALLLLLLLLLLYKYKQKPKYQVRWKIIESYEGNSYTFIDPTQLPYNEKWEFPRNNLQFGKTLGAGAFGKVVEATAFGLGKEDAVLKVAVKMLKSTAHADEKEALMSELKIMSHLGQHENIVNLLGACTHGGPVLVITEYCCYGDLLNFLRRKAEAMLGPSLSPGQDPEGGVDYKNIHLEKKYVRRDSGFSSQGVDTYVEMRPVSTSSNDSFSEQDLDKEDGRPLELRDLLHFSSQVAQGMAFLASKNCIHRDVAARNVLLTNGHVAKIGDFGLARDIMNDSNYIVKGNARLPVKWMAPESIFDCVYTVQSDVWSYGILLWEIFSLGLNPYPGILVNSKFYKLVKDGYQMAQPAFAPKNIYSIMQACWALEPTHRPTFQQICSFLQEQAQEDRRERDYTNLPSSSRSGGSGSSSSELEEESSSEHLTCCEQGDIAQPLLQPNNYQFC

[19] = target: Macrophage colony-stimulating factor 1 receptor (Homo sapiens) (UniProt P07333); details: at 1 µM
[20] = target: Tyrosine-protein kinase Fyn (Homo sapiens) (UniProt P06241); details: at 0.1 µM
Tyrosine-protein kinase Fyn (Homo sapiens), sequence (P06241 2-537 limits assumed): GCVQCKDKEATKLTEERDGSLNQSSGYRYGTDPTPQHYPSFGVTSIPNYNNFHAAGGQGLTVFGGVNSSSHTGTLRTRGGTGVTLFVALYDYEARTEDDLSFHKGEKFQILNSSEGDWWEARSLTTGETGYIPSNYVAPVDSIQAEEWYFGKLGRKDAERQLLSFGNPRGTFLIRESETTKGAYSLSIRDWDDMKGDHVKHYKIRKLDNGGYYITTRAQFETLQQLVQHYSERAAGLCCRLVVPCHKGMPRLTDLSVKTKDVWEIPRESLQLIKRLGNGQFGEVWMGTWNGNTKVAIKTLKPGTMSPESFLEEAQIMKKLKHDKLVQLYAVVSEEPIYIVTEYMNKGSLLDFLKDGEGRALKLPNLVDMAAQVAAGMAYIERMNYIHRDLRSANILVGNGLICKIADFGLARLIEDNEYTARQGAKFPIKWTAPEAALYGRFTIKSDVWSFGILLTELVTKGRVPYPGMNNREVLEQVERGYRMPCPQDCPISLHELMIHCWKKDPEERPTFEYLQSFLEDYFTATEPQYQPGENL

SMILES	inhibition [1]	inhibition [2]	inhibition [3]	inhibition [4]	inhibition [5]	inhibition [6]	inhibition [7]	inhibition [8]	inhibition [9]	inhibition [10]	inhibition [11]	inhibition [12]	inhibition [13]	inhibition [14]	inhibition [15]	inhibition [16]	inhibition [17]	inhibition [18]	inhibition [19]	inhibition [20]
COc1cc2c(cc1Nc1nc(Nc3ccsc3C(N)=O)c3cc[nH]c3n1)N(C(=O)CN(C)C)CCC2(C)C	35.2%	2.74%	2.8%	6.02%	7.22%	2.59%	5.27%	12.7%	42.1%	4.77%	9.86%	56.7%	89.4%	40%	22.1%	3.15%	5.12%	81.7%	94.3%	0.64%
c1cc(-c2cnn3nc(N4CCOCC4)ccc23)nc(NC2CC2)n1	5.49%	3.14%	6.78%	4.47%	4.05%	0.95%	0.56%	3.89%	4.77%	-1.68%	-2.57%	2.55%	2.08%	18.4%	37.5%	5.93%	29.9%	6.94%	33.7%	0.47%
